Source: PubChem BioAssay (National Center for Advancing Translational Sciences (NCATS))
ATXN2 expr inh = Primary qHTS for Inhibitors of ATXN expression | HEK-293 ATXN2-luciferase reporter, luminescence, 24 h | Potency, µM (titrated, usually from 57 µM), most hits filed as inhibitors | actives 0.72% (n = 360,000); also: nearly all actives have a fitted effect of over 55% in size
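ATXN2-luciferase reporter cells (luciferase flanked by upstream and downstream ATXN2 gene portions) were treated 24 h at 37 °C with compounds at up to 57 uM. SteadyGlo luminescence gave expression; GF-AFC fluorescence gave viability.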
ALOX12 inh = Primary qHTS assay for inhibitors of human arachidonate 12S-lipoxygenase (ALOX12): Round 2; purified 12hLO, xylenol orange hydroperoxide absorbance; Polyunsaturated fatty acid lipoxygenase ALOX12 (Homo sapiens), P18054; Potency, µM (series often up to 108 µM), most hits filed as inhibitors; actives 1.1% (n = 580,000)
Target sequence (P18054 whole entry, looked up): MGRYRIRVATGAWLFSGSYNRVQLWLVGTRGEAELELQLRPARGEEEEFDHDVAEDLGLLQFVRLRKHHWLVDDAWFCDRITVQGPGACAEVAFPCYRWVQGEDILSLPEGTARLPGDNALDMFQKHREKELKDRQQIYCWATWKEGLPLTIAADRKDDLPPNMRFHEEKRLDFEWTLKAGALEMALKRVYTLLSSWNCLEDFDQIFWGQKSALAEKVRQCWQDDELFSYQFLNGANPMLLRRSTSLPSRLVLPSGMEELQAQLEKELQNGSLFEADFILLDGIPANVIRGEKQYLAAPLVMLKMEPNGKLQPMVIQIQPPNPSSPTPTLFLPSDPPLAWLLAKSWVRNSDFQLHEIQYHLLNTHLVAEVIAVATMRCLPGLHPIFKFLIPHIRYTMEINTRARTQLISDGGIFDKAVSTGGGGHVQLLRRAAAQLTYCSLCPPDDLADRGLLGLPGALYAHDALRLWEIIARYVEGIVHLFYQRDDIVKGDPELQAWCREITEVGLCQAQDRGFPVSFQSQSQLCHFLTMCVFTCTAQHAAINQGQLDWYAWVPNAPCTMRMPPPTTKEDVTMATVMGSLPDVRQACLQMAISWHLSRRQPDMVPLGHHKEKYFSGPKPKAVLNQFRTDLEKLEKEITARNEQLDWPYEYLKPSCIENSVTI
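Purified human 12hLO (150 nM final) in 25 mM Hepes, 0.01% Triton X-100, pH 7.0 was preincubated 15 min at room temperature with compound. Then 40 uM arachidonic acid was added, 30 min. Hydroperoxide was read by Fe-XO absorbance ratio 573/405 nm.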
ATXN viability = Viability Counterscreen for Primary qHTS for Inhibitors of ATXN expression | S2 cells (HEK-293 line with an ATXN2-luciferase reporter) viability, CellTiter-Fluor protease fluorescence, 24 h | Potency, µM (titrated, usually from 56.7 µM), hits mostly cytotoxic | actives 0.49% (n = 400,000) | AID 651635, 2014; also: nearly all actives have a fitted effect of over 40% in size
TGFb inhibitor = qHTS for Inhibitors of TGF-b; Potency, µM (highest dose often 46.1 µM), hits mostly inhibitors; AID 588855, 2011; actives 1.2% (n = 410,000); HepG2 CAGA-GFP TGF-b/SMAD3 reporter, GFP fluorescence, 18 h; TGF-beta stimulated, 500 pg/mL final; also: nearly all actives have a fitted effect of over 65% in size
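Using HEPG2 CAGA-GFP reporter cells at 1000 cells/well, we pinned test compounds, stimulated with recombinant TGF-beta (500 pg/mL final) and measured total well GFP after 18 h.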
HepG2 tox = qHTS for Inhibitors of TGF-b: Cytotox Counterscreen; actives 0.76% (n = 410,000); Potency, µM (series often up to 46.1 µM), usual class: cytotoxic; HepG2 CAGA-GFP viability, ATP luminescence, 18 h
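CellTiter-Glo luminescence gave cytotoxicity after 18 hours at 37 degrees C. The cells were HepG2 CAGA-GFP in 1% FBS DMEM, stimulated with 500 pg/mL TGF-beta after compound addition. %Activity was normalised to no-cell wells (complete cell-killing) and DMSO (no toxicity), and curves were fitted and classified.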
Numbers stand for hits; 0 = inactive; ? = inconclusive; - = not tested or not shown; ! = a repeat was not active; [ ] = dose if it differs, or a comment. Sampled rows, rich in hits. Any-hit rate of the full collection: about 2.7%. Calls follow the shape of the dose curve; as a rule, active = well fitted curve in the direction sought with a large enough effect; inconclusive = small, poorly fitted or top-dose-only effect, or another doubt; inactive = no such curve, though single readings can be large; an effect the other way counts as inactive or inconclusive.

SMILES	ATXN2 expr inh	ALOX12 inh	ATXN viability	TGFb inhibitor	HepG2 tox
Cn1c(CC(=O)Nc2ccccc2F)nnc1SCC(=O)Nc1ccccc1Br	0	0	0	0	11µM
CO[C@@H]1CO[C@H]2[C@@H]1OC[C@@H]2NC(=S)Nc1ccc(Cl)cc1	-	79.4µM	-	-	-
COc1ccc2nc(N=NC3=C(O)CC(C)(C)CC3=O)sc2c1	?	0	-	0	0
CCCC/C(C)=N/NC(=O)CN(c1ccc(Br)cc1)S(=O)(=O)c1ccccc1	0	0	0	0	0
COC1=CC(=O)c2nc(Cl)ccc2C1=O	3.2µM	?	?	0.89µM	1.3µM
Cc1ccc(/C=N/Nc2cc(C)nc(N3CCOCC3)n2)cc1	0	0	?	0	0
CN(C(=O)CSc1nc(-c2ccccc2)no1)C1CCCCC1	-	0	-	-	-
COc1cccc(/C=C2/Sc3ccc(C(=O)NCCN4CCCCCC4)cc3NC2=O)c1	-	?	?	10µM	15.8µM
CN(/N=C/c1ccc([N+](=O)[O-])o1)c1ccccc1	0[11.3 µM]	?	0	?	0
COc1ccc(/C=C/c2cc(C(F)(F)F)[nH]c(=O)n2)cc1OC	0	8.9µM	0	0	0
CCCc1c(-c2ccc(Cl)cc2)ncn1Cc1cccc(-c2ccccc2)c1	-	5µM	-	-	-
COc1ccccc1-c1nc(S(=O)(=O)c2ccc3c(c2)OCCO3)c(N2CCCC2)o1	-	0	-	-	-
CCOC(=O)C1=C(CN(CC)Cc2ccccc2)NC(=O)NC1c1ccc(Cl)cc1 (stereo not given)	?	22µM!	?	?	0
CN1CCN(C(=O)c2cccc(-c3cc(O)c4ncccc4c3)c2)CC1	?	0	?	0	0
C=CCOC(=O)C1=C(C)NC(SCC)=C(C#N)C1c1ccc(Cl)cc1 (stereo not given)	16µM	0	?	13µM	0
Cc1cccc(OCCC(=O)OC(C)C(=O)Nc2ccc(S(N)(=O)=O)cc2)c1 (stereo not given)	-	0	-	-	-
S=C1NC2=C(CCC/C2=C\c2ccccc2)C(c2ccccc2)N1 (stereo not given)	0	?	0	?	0
Cc1ccccc1OCc1nc2ccccc2c(=O)n1/N=C/c1cn[nH]c1-c1ccccc1	?	0	?	?	0
Nc1nc(=S)c2[nH]c(=S)[nH]c2[nH]1	0	7.9µM	0	0	0
O=C(Nc1cccc(Cl)c1)c1cc(-c2cccc(O)c2)on1	-	0	-	-	-
CN(C)CCCn1c(=O)n(CCc2ccccc2)c(=O)c2c3c(sc21)CCCCC3	-	0	0	0	0
COc1cccc2cc(-c3csc(Nc4ccccc4Br)n3)c(=O)oc12	-	0	-	-	-
COc1ccc(OC)c(Nc2c3ccccc3nc3ccccc23)c1	11µM	?	14µM	13µM	0
COc1ccc(C(=O)N2CCC3(CC2)CC(O)CCO3)cc1F (stereo not given)	-	0	-	-	-
CN(C)C(=O)c1ccc(-c2cncnc2NCc2cccs2)cc1	-	0	-	-	-
SMILES	ATXN2 expr inh	ALOX12 inh	ATXN viability	TGFb inhibitor	HepG2 tox
O=C(CCNC(=O)Cn1cnc2ccccc2c1=O)NCC1COc2ccccc2O1 (stereo not given)	0	0	0	0	13µM
CN1CCN(c2cc(-c3cc(O)c4ncccc4c3)ccn2)CC1	10µM	0	?	?	0
CN(C)CCNc1oc(-c2ccc(F)cc2)nc1C#N	-	0	-	-	-
COC(=O)c1ccc2nc(Nc3nc4ccc(F)cc4s3)sc2c1	?	0	0	18µM	0
Cc1nc(SCC(=O)Nc2ccc(C)c(Cl)c2)cc(-c2ccccc2)n1	-	0	-	10µM	0
O=C(CSc1nc2cc(Cl)ccc2s1)N1CCC(Cc2ccccc2)CC1	-	0	-	-	-
Cc1cccnc1NCc1ccc(O)c2ncccc12	?	?	0	?	0
CCN1/C(=C/c2ccc3cccc(C)c3[n+]2CC)Sc2ccccc21	?	7.9µM	?	0	14µM
CC(=O)N1CCc2c(sc(NC(=O)C3CC3)c2-c2nc3ccccc3s2)C1	31.6µM	?	?	?	0
CC(C)n1cnc2c(NCc3ccccc3)cc(N[C@H](C)CO)cc21	1.1µM	-	0.89µM	?	0.63µM
COc1cccc(CN2C[C@@H]3C(=O)N(Cc4ccc5c(c4)OCO5)C(=O)[C@@H]3C2)c1OC	-	0	-	-	-
COc1cccc(CNCCc2c[nH]c3ccccc23)c1OCc1ccccc1	?	?	0	?	11.2µM
COCCCNC(=O)CC1CC2CCC1C2 (stereo not given)	-	0	-	-	-
CCN1CCN(Cc2ccc(NC(=O)c3ccc(C)c(NC(=O)c4cccc(-c5cn[nH]c(=O)c5)c4)c3)cc2C(F)(F)F)CC1	?	-	?	0	0
CS(=O)(=O)c1ccc2nc(NC(=O)c3cccc(NS(=O)(=O)c4ccc(F)c(F)c4)c3)sc2c1	0	?	0	17.8µM	0
CC1CCCCN1C(=O)COC(=O)c1ccc(S(C)(=O)=O)c([N+](=O)[O-])c1 (stereo not given)	-	-	-	?	7.9µM
CC(C)CC(=O)NC(Nc1ccc([N+](=O)[O-])cc1)C(Cl)(Cl)Cl (stereo not given)	0	?	0	16µM	0
O=c1[nH]c2ccc(S(=O)(=O)Nc3c(NC4CCCCC4)c4ccccc4oc3=O)cc2o1	-	40µM	-	-	-
Cc1ccc(S(=O)(=O)N2C[C@H]3n4c(=O)ccc(=O)n4C[C@H](OC(=O)NCc4ccccc4F)[C@@]3(O)C2)cc1	?	0	-	?	0
CC(=O)N/N=C/c1c(C)[nH]n(-c2ccccc2)c1=O	0	0	0	0	0
O=S(=O)(c1cccc(Cl)c1)n1c(/C=C/c2ccccc2Cl)nc2ccccc21	-	?	-	?	10µM
O=C(NC1=C(NC2CCS(=O)(=O)C2)C(=O)c2ccccc2C1=O)c1ccccc1 (stereo not given)	?	?	29.9µM	?	0
NN/C(=C\[N+](=O)[O-])Nc1ccccc1	0	0	0	0	0
CC1=C(SCc2ccccc2)C(=O)c2ccccc2C1=O	?	12.6µM	?	7.94µM	12.6µM
CCC(C(=O)NCc1ccc(C)cc1)c1ccccc1 (stereo not given)	-	25.1µM	0	0	0
SMILES	ATXN2 expr inh	ALOX12 inh	ATXN viability	TGFb inhibitor	HepG2 tox
Cc1c(C#N)c(NC(=O)CCl)n(Cc2ccc(F)cc2)c1C	?	0	21µM	18µM	11µM
CSc1cccc(NC(=O)c2ccc3c(c2)OCC(=O)N3)c1	-	0	-	-	-
CCn1nccc1C(=O)N1CCC2(CC1)N(Cc1cccc(F)c1)C(=O)CS2=O (stereo not given)	-	0	-	-	-
Cc1ccccc1OCC(O)CN1CCN(CCN2C(=O)c3cccc4cccc(c34)C2=O)CC1 (stereo not given)	0	0	?	0	0
Cn1c(=O)n(-c2ccc(C(C)(C)C#N)cc2)c2c3cc(-c4cnc5ccccc5c4)ccc3ncc21	?	0	-	?	0
COC(=O)c1ccc(CN(C)CC2CC2)cc1	-	0	-	-	-
Cc1csc(NC(=O)C(C)Sc2nnc(-c3ccco3)n2CC(C)C)n1 (stereo not given)	-	0	-	-	-
CC1(C)N=C(N)N=C(N)N1c1cccc(C#N)c1	0	0	0	0	2µM
CCNC(=O)NC(=O)COC(=O)CCCc1c[nH]c2ccccc12	-	0	-	-	-
O=C(Oc1cccc2cccnc12)c1cccc([N+](=O)[O-])c1	0	?	0	0	0
Cc1noc(/C=C\c2ccc(S(=O)(=O)N3CCCc4ccccc43)cc2)c1NC(=O)C1CC1	-	0	-	-	-
CC(CCC(C)C(C)(C)C)[C@@H]1CC[C@H]2C3C[C@H](OS(O)(=S)=S)[C@H]4C[C@H](OS(O)(=S)=S)[C@@H](OS(O)(=S)=S)C[C@]4(C)[C@H]3CC[C@]12C (stereo not given in full) (tested in a mixture with another compound)	?	-	18µM	?	16µM
CCc1ccc(C(=O)Nc2ccc3oc(C)nc3c2)cc1	-	0	-	-	-
CCc1ccc(-c2csc3ncn(CC)c(=O)c23)cc1	-	0	0	0	0
CC(C(Sc1ccccc1N)c1ccccc1)[N+](=O)[O-] (stereo not given)	?	?	28µM	?	0
COc1ccc(-c2cc(C(=O)NCc3ccc(F)cc3)c3ccccc3n2)c(OC)c1	-	16µM	-	-	-
